Experimental data reported in PubChem BioAssay (EPA / NIEHS).
Where “and” joins values, the source holds several entries; their conditions need not be identical. Identical values can stand only once. Inconclusive results are not listed. Some compounds were tested as several samples or in several runs, with calls that do not always agree. Calls of active or inactive are those of the source. How the source made its calls, unless noted: active means hit-call score of the fitted dose curve at least 0.9, where 1 is the maximum; inactive means score below 0.9.

Experiments:
[1] = target: Glucocorticoid receptor (Homo sapiens) (UniProt P04150); test: ATG_GR_TRANS: Attagene TRANS-FACTORIAL HepG2 Assay for human Glucocorticoid Receptor (GR) (AID 2282978; active means hit-call score of the fitted dose curve at least 0.9, where 1 is the maximum;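 further: activators score as hits since higher reporter transcript over DMSO is fitted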); settings: HepG2 Attagene TRANS GR reporter, mRNA transcription
Sequence of Glucocorticoid receptor (Homo sapiens) (P04150 whole entry, looked up, the tested form may be a part): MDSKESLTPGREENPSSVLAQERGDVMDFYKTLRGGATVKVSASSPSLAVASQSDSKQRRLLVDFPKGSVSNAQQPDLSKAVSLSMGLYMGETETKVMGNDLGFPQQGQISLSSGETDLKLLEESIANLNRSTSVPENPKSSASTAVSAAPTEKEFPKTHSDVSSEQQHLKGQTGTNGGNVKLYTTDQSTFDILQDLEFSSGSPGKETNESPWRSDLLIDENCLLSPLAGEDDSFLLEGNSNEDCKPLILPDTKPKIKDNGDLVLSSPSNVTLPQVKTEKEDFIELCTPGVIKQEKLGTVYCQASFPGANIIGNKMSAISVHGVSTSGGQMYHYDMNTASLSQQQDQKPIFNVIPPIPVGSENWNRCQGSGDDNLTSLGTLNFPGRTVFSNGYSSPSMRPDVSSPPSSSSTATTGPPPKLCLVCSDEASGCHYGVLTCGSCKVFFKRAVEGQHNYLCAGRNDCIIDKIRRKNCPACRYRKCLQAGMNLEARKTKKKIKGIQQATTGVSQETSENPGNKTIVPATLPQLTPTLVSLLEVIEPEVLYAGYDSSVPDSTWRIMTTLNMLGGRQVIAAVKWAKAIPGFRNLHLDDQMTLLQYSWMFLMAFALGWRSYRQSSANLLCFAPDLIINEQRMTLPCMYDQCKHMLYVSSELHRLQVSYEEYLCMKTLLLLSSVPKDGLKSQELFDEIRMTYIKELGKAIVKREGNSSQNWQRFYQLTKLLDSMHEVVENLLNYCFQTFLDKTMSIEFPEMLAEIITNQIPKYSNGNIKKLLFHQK
Outline: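 Transient MRTU transfection of HepG2 (GAL4-UAS reporters, exogenous NR-GAL4 chimeras), 24 h dosing. Readout: reporter transcript via RT-PCR + capillary electrophoresis fluorescence. Positive direction vs DMSO baseline.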

[2] = ATG_M_06_TRANS: Attagene TRANS-FACTORIAL HepG2 Assay for M06 Transcription Factor (Internal Marker) (AID 2282983; active means hit-call score of the fitted dose curve at least 0.9, where 1 is the maximum); settings: HepG2 Attagene TRANS M06 internal marker reporter
Outline: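 mRNA levels of a reporter transcript, quantified as FAM fluorescence on capillary electrophoresis, served as readout. HepG2 cells expressing exogenous GAL4-chimera reporter constructs were exposed for 24 h. Gain of signal over DMSO was evaluated.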

[3] = ATG_M_32_TRANS: Attagene TRANS-FACTORIAL HepG2 Assay for M32 Transcription Factor (Internal Marker) (AID 2282984; active means hit-call score of the fitted dose curve at least 0.9, where 1 is the maximum;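 further: transcript level of a background control reporter unit measured by RT-PCR and capillary electrophoresis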); settings: HepG2 Attagene TRANS M32 internal marker reporter
Outline: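 Cell-based TRANS-format assay in HepG2: exogenous chimeric GAL4 reporter units transiently expressed, compounds applied 24 h. Reporter mRNA detected by RT-PCR plus capillary electrophoresis; this readout is an internal background marker.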

[4] = target: Nuclear receptor subfamily 4 group A member 2 (Homo sapiens) (UniProt P43354); test: ATG_NURR1_TRANS: Attagene TRANS-FACTORIAL HepG2 Assay for human Nuclear Receptor Related Protein 1 (NURR1) (AID 2282985; active means hit-call score of the fitted dose curve at least 0.9, where 1 is the maximum); settings: HepG2 Attagene TRANS reporter, mRNA readout
Sequence of Nuclear receptor subfamily 4 group A member 2 (Homo sapiens) (P43354 whole entry, looked up, the tested form may be a part): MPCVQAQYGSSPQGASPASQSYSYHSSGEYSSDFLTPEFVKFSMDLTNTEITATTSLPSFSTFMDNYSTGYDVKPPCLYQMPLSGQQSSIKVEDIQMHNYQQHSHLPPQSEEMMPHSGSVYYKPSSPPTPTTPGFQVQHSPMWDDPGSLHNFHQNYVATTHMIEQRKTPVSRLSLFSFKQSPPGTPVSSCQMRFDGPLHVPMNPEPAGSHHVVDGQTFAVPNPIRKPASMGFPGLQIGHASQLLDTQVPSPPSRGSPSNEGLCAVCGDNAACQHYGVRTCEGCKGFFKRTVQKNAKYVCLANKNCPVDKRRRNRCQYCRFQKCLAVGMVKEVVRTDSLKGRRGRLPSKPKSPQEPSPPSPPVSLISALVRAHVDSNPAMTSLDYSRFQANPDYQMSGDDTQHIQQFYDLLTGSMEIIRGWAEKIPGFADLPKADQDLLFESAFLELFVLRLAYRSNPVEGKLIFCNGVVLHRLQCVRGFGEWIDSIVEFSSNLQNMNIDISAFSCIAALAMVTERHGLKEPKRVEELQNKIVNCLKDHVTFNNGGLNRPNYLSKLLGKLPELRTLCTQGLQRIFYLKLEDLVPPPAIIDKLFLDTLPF
Outline: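 Measures transcriptional activation by an exogenous NR-Gal4 chimera in transfected HepG2 liver cells. After 24 h, reporter RNA is reverse-transcribed, amplified and resolved by capillary electrophoresis; DMSO defines baseline.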

[5] = target: Transcriptional activator Myb (Homo sapiens) (UniProt P10242); test: ATG_Myb_CIS: Attagene CIS-FACTORIAL HepG2 Assay for human Myeloblastosis (Myb) Proto-Oncogene Transcription Factor (AID 2282986); settings: HepG2 Attagene CIS-FACTORIAL Myb reporter transcription; actives raise or lower the signal
Sequence of Transcriptional activator Myb (Homo sapiens) (P10242 whole entry, looked up): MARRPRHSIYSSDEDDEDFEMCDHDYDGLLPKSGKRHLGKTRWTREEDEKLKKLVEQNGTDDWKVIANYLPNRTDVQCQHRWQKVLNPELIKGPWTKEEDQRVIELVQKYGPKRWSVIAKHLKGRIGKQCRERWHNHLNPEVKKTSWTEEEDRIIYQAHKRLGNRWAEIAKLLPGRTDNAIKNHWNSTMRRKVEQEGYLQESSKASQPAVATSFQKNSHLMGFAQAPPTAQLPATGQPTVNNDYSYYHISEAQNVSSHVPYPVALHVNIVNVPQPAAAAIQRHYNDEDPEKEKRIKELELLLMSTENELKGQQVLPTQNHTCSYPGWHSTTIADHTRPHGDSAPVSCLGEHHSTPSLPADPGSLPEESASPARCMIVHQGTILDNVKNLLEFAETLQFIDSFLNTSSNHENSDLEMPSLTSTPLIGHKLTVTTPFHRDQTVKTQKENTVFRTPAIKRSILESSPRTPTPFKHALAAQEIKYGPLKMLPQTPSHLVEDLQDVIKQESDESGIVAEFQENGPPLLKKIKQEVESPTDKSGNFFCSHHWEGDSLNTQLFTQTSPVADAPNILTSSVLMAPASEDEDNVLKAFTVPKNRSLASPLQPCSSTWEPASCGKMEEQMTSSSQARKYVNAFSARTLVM
Outline: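 HepG2, transient MRTU transfection (cis-element promoters, endogenous TF activity), 24 h compound exposure. Readout: reporter mRNA via RT-PCR, 6-FAM labeling, HpaI digest, capillary electrophoresis. Gain/loss fit vs DMSO.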

[6] = target: Nuclear respiratory factor 1 (Homo sapiens) (UniProt Q16656); test: ATG_NRF1_CIS: Attagene CIS-FACTORIAL HepG2 Assay for human Nuclear Respiratory Factor 1 (NRF1) Orphan Gene (AID 2282987); settings: HepG2 NRF1 cis-element reporter, Attagene multiplex; actives raise or lower the signal
Sequence of Nuclear respiratory factor 1 (Homo sapiens) (Q16656 whole entry, looked up): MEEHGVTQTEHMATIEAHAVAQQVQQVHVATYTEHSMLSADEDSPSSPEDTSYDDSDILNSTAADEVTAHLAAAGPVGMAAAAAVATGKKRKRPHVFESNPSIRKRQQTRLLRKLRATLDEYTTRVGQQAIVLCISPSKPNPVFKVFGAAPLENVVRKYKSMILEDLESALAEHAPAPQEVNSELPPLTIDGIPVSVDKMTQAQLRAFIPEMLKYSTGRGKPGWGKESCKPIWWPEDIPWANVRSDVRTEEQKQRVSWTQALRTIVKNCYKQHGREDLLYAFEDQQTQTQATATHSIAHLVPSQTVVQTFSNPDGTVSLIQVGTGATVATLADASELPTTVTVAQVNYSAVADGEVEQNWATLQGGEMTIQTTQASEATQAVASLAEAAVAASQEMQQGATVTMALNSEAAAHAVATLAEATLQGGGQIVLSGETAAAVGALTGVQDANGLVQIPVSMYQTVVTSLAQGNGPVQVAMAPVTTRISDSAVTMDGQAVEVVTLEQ
Outline: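 Endogenous NRF1-driven reporter transcription measured in transiently transfected human HepG2 liver cells. Readout: reporter mRNA by RT-PCR and capillary electrophoresis with fluorescence detection, 24 h post-dosing. Gain or loss of signal fitted relative to DMSO baseline.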

[7] = ATG_NFI_CIS: Attagene CIS-FACTORIAL HepG2 Assay for human Nuclear Factor I (NFI) (AID 2282989); settings: HepG2 cis-regulatory reporter, NFI response element transcription; actives raise or lower the signal
Outline: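 HepG2 cells transiently transfected with cis-element-driven multiplexed reporter transcription units, dosed for 24 h. Reporter mRNA quantified by RT-PCR, fluorescent labelling, HpaI digestion and capillary electrophoresis; bidirectional fit versus DMSO baseline.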

[8] = target: Myc proto-oncogene protein (Homo sapiens) (UniProt P01106); test: ATG_Myc_CIS: Attagene CIS-FACTORIAL HepG2 Assay for human Myelocytomatosis (Myc) Proto-Oncogene Transcription Factor (AID 2282990); settings: HepG2, Attagene cis-reporter transcription factor activity; actives raise or lower the signal
Sequence of Myc proto-oncogene protein (Homo sapiens) (P01106 whole entry, looked up, the tested form may be a part): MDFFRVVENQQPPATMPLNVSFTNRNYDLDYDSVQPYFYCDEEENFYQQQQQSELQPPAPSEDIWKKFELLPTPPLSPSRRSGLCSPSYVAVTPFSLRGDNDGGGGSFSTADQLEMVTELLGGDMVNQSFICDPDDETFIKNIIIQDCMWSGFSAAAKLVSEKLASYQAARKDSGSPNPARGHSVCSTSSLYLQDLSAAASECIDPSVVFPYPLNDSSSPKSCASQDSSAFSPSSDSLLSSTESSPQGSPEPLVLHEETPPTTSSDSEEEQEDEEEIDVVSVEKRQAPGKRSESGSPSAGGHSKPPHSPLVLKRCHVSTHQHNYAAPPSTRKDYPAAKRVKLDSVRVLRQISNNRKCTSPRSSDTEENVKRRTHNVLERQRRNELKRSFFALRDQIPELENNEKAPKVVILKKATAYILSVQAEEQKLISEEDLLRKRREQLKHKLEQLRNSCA
Outline: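 After 24 h chemical treatment of HepG2 cells carrying multiplexed cis-regulated reporter constructs, reporter transcripts quantified by RT-PCR and capillary electrophoresis of fluorescent fragments. Gain or loss fitted against DMSO baseline.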

[9] = ATG_NF_kB_CIS: Attagene CIS-FACTORIAL HepG2 Assay for human Nuclear Factor Kappa B (NF-kB) (AID 2282991); settings: HepG2 Attagene cis-factorial NF-kB reporter mRNA; actives raise or lower the signal
Outline: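 Read-out: reporter transcript levels quantified by RT-PCR plus capillary electrophoresis of 6-FAM-labelled, HpaI-cut fragments. Transfected HepG2 cells, 24 h compound exposure, endogenous NF-kB-driven cis element; gain or loss scored versus DMSO.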

[10] = ATG_NRF2_ARE_CIS: Attagene CIS-FACTORIAL HepG2 Assay for human Nuclear Factor Erythroid 2 Related Factor 2 (NFR2) response to Antioxidant Response Elements (ARE) (AID 2282992); settings: HepG2 Attagene ARE/NRF2 reporter, transcription factor activity; actives raise or lower the signal
Outline: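 Endogenous transcription factor activity read out as reporter transcript levels (RT-PCR plus capillary electrophoresis, fluorescence) in transiently transfected HepG2 cells. Measured at 24 h after dosing; gain or loss of signal fitted versus DMSO.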

[11] = target: Cellular tumor antigen p53 (Homo sapiens) (UniProt P04637); test: ATG_p53_CIS: Attagene CIS-FACTORIAL HepG2 Assay for human p53 Transcription Factor (AID 2282994); settings: HepG2 p53 cis-element reporter, Attagene mRNA; actives raise or lower the signal
Outline: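 Endogenous p53 activity read in transiently transfected HepG2 from a cis-element-driven reporter transcript after 24 h exposure. RNA reverse-transcribed, PCR-amplified, fluorescently labelled and sized by capillary electrophoresis; gain or loss fitted against DMSO baseline.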

[12] = BSK_3C_TissueFactor: BioMAP Diversity Plus: 3C Assay for Tissue Factor Biomarker Activity (AID 2282997); settings: BioMAP 3C HUVEC, tissue factor biomarker readout; actives raise or lower the signal
Outline: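 Tissue Factor measured by ELISA, 24 h after treatment of primary HUVEC in the BioMAP 3C setting.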

[13] = BSK_3C_uPAR: BioMAP Diversity Plus: 3C Assay for Urokinase-type plasminogen activator receptor (uPAR) Biomarker Activity (AID 2282998); settings: BioMAP 3C HUVEC, uPAR biomarker ELISA; actives raise or lower the signal
Outline: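 Human umbilical vein endothelial primary cells were exposed to test chemical for 24 h. Cell-surface uPAR was then quantified by ELISA, and responses were fitted bidirectionally against DMSO as negative control and baseline.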

[14] = BSK_3C_VCAM1: BioMAP Diversity Plus: 3C Assay for Vascular cell adhesion molecule 1 (VCAM1) Biomarker Activity (AID 2282999); settings: BioMAP 3C HUVEC, VCAM1 ELISA, cytokine-stimulated; actives raise or lower the signal
Outline: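 Activity fitted in both directions relative to DMSO, with ELISA measurement of the surface marker on primary HUVEC (3C) at 24 h post-treatment; parallel SRB staining (0.1% SRB, TCA-fixed, 560 nm) flagged overt cytotoxicity.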

[15] = target: Bile acid receptor (Homo sapiens) (UniProt Q96RI1); test: ATG_FXR_TRANS: Attagene TRANS-FACTORIAL HepG2 Assay for Farnesoid X Receptor (FXR) (AID 2282979; active means hit-call score of the fitted dose curve at least 0.9, where 1 is the maximum;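 further: hits raise reporter mRNA above DMSO so AC50 marks FXR activation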); settings: HepG2 Attagene TRANS FXR-GAL4 reporter transcription
Sequence of Bile acid receptor (Homo sapiens) (Q96RI1 whole entry, looked up, the tested form may be a part): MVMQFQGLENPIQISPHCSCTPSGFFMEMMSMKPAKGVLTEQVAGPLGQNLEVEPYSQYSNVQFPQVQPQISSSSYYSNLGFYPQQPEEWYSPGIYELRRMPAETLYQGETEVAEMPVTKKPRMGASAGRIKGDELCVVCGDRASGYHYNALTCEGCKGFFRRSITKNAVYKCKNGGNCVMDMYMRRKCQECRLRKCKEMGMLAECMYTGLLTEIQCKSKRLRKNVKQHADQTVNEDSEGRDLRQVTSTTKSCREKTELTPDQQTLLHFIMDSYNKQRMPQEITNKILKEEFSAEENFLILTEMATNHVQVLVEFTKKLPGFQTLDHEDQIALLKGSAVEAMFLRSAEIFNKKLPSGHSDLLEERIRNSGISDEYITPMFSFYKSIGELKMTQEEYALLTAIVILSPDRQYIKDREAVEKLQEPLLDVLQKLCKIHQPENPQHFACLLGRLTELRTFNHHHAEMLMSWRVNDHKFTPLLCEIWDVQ
Outline: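 HepG2 cells were transiently transfected with GAL4-UAS reporters driven by chimeric NR-Gal4 proteins and dosed for 24 h. Reporter mRNA was quantified by RT-PCR, fluorescent labelling, HpaI digestion and capillary electrophoresis, with gain of signal scored versus DMSO.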

[16] = target: Oxysterols receptor LXR-alpha (Homo sapiens) (UniProt Q13133); test: ATG_LXRa_TRANS: Attagene TRANS-FACTORIAL HepG2 Assay for human Liver X Receptor alpha (LXRa) (AID 2282980; active means hit-call score of the fitted dose curve at least 0.9, where 1 is the maximum); settings: HepG2 Attagene TRANS reporter, LXRa transactivation
Sequence of Oxysterols receptor LXR-alpha (Homo sapiens) (Q13133 whole entry, looked up, the tested form may be a part): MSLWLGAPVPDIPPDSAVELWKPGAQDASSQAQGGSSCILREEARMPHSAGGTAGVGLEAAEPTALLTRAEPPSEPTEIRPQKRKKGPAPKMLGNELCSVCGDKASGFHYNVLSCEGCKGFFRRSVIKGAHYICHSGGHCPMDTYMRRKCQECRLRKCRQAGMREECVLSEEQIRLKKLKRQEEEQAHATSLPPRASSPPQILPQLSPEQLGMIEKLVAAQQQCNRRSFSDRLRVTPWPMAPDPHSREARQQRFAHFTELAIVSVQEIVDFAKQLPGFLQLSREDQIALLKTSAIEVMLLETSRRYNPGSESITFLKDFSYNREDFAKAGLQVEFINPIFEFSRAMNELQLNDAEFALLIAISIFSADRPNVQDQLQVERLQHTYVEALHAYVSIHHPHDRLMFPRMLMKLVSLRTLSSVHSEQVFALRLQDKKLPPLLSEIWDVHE
Outline: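 HepG2 cells transiently transfected with GAL4-UAS reporter units for chimeric NR-Gal4 proteins, exposed to chemicals for 24 h. Reporter mRNA quantified by RT-PCR and capillary electrophoresis; gain of signal fitted relative to DMSO.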

[17] = target: Oxysterols receptor LXR-beta (Homo sapiens) (UniProt P55055); test: ATG_LXRb_TRANS: Attagene TRANS-FACTORIAL HepG2 Assay for human Liver X Receptor beta (LXRb) (AID 2282981; active means hit-call score of the fitted dose curve at least 0.9, where 1 is the maximum); settings: HepG2 Attagene TRANS GAL4-LXRb reporter, mRNA
Sequence of Oxysterols receptor LXR-beta (Homo sapiens) (P55055 whole entry, looked up, the tested form may be a part): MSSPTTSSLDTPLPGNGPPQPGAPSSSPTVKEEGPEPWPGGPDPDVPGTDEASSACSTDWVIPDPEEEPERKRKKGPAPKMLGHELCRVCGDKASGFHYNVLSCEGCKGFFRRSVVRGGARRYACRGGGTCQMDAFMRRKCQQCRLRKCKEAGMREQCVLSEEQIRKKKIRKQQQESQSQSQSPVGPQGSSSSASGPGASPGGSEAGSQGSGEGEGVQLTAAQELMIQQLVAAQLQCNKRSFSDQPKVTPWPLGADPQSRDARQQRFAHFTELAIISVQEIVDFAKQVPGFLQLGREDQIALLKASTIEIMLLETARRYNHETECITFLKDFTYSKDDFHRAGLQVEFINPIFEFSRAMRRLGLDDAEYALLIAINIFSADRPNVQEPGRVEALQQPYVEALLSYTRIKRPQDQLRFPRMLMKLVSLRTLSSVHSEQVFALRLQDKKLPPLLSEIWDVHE
Outline: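 After 24 h of chemical treatment, transfected HepG2 cells yield total RNA; reporter cDNA is PCR-amplified, FAM-labelled, HpaI-cut and run on capillary electrophoresis. Signal reflects chimeric LXRb-Gal4 activity on GAL4-UAS reporters.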

[18] = ATG_Oct_MLP_CIS: Attagene CIS-FACTORIAL HepG2 Assay for human Octamer-Binding Transcription Factor (Oct) (AID 2282993); settings: HepG2 Attagene cis-factorial Oct reporter, mRNA; actives raise or lower the signal
Outline: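 HepG2 cells transiently transfected with cis-promoter-driven multiplexed reporter transcription units, dosed for 24 h. Reporter mRNA quantified by RT-PCR, fluorescent labelling, HpaI digestion and capillary electrophoresis; bidirectional fits versus DMSO baseline.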

[19] = target: Hepatocyte nuclear factor 4-alpha (Homo sapiens) (UniProt P41235); test: ATG_HNF4a_TRANS: Attagene TRANS-FACTORIAL HepG2 Assay for human Hepatocyte Nuclear Factor 4 alpha (HNF4a) (AID 2282982; active means hit-call score of the fitted dose curve at least 0.9, where 1 is the maximum); settings: HepG2 HNF4a transactivation reporter, mRNA readout
Sequence of Hepatocyte nuclear factor 4-alpha (Homo sapiens) (P41235 whole entry, looked up): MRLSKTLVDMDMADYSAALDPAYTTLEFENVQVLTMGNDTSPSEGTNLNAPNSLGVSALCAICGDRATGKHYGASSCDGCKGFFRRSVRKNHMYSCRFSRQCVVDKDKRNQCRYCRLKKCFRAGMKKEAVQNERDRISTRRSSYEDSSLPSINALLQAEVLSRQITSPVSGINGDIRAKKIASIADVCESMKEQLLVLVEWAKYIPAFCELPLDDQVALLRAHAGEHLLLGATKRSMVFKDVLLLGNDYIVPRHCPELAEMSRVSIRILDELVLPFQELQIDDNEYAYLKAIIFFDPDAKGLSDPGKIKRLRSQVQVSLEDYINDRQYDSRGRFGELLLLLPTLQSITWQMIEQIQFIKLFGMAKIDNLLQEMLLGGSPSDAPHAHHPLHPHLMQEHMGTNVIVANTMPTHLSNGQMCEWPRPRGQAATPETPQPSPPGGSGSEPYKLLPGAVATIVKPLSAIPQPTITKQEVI
Outline: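 Multiplexed reporter assay: transfected HepG2, 24 h exposure, total RNA → oligo(dT) RT → PCR → 6-FAM extension → HpaI digest → CE fluorescence. DMSO = negative control.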

Measured: AC50

C=CC/C=C/C/C=C/C/C=C/C
inactive: [1] | [2] | [3] | [4] | [5] | [6] | [7] | [8] | [9] | [10] | [11] | [12] | [13] | [14]

C=CC(=O)OCC(F)(F)C(F)(F)C(F)(F)C(F)(F)C(F)(F)C(F)(F)C(F)(F)F
inactive: [15] | [16] | [17] | [2] | [4] | [5] | [6] | [8] | [9] | [18] | [11] | [12] | [13] | [14]
active: [10] 50 µM

Cc1cccc(N(C)C)c1
inactive: [1] | [19] | [2] | [3] | [5] | [6] | [7] | [8] | [9] | [10] | [18] | [11]

FC(F)(F)C(F)(F)C(F)(F)C(F)(F)C(F)(F)C(F)(F)C(F)(F)I
inactive: [15] | [16] | [2] | [3] | [5] | [6] | [8] | [9] | [10] | [18] | [11] | [12] | [13] | [14]

CNC(=S)NC
inactive: [15] | [17] | [19] | [2] | [4] | [5] | [6] | [7] | [8] | [9] | [10] | [18] | [11]

COC(=O)C1CCC(C(=O)OC)CC1 (stereo unspecified)
active: [10] 163 µM
inactive: [15] | [3] | [4] | [5] | [6] | [9] | [10] | [18] | [11]

CCCCCCOC(=O)c1ccccc1
inactive: [19] | [2] | [5] | [6] | [7] | [8] | [9] | [10] | [18] | [11]

O=S(=O)(O)c1ccc2ccccc2c1
inactive: [16] | [2] | [3] | [4] | [5] | [6] | [7] | [8] | [9] | [10] | [18] | [11]

C=CC(=O)OCC(F)(F)C(F)(F)C(F)(F)C(F)(F)COC(=O)C=C
inactive: [16] | [17] | [2] | [3] | [4] | [5] | [6]
active: [19] 240 µM | [7] 50 µM | [8] 65.2 µM | [9] 38.4 µM | [10] 12.8 µM | [11] 79.4 µM | [12] 24.9 µM and 35.5 µM | [13] 22.9 µM and 28.2 µM | [14] 26.7 µM and 21.6 µM

Nc1ccc(Oc2cccc(Oc3ccc(N)cc3)c2)cc1
active: [19] 160 µM | [5] 108 µM | [6] 76.4 µM | [10] 26.5 µM | [18] 24.9 µM | [11] 26.7 µM
inactive: [1] | [2] | [3] | [8] | [9]

O=P(O)(O)OCCC(F)(F)C(F)(F)C(F)(F)C(F)(F)C(F)(F)C(F)(F)F
inactive: [15] | [17] | [2] | [3] | [5] | [6] | [7] | [8] | [9] | [10] | [11] | [12] | [13] | [14]
